The list is not random: actives were taken first. Their share in the collection is about 3.1%.
KAT2A inh – qHTS Assay for Inhibitors of GCN5L2; Histone acetyltransferase KAT2A (Homo sapiens), Q92830; GCN5L2 HAT assay, ThioGlo1 CoA-SH fluorescence; Potency, µM (series often up to 58.9 µM), for inactives: at the highest dose activity change, negative = inhibition, most hits filed as inhibitors; hit rate 0.21% among 390,000; note: potency is the fitted concentration of half-maximal effect
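Free CoA generated was detected with ThioGlo1 (50uM) fluorescence at Ex340nm/Em540nm, read immediately and after 20 min at room temperature. Enzyme, 20 nM in HEPES pH 7.5 buffer, saw compounds 15 min before adding 75uM H3(1-25) peptide and 70uM acetyl-CoA.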
PLK1 PBD block – qHTS for Inhibitors of PLK1-PDB (polo-like kinase 1 - polo-box domain): Primary Screen | hit rate 2.8% among 360,000 | Plk1 PBD binding of FITC phosphopeptide, fluorescence polarization | Potency, µM, without a hit: max response, negative = inhibition, hits mostly inhibitors; note: potency is the fitted concentration of half-maximal effect; series mostly up to about 57 µM; nearly all actives have a fitted effect of over 65% in size
PI4K2A block – qHTS for small molecular inhibitors of PI4K2A | Phosphatidylinositol 4-kinase type 2-alpha (Homo sapiens), Q9BTU6 | purified PI4K2A, ADP-Glo luminescence, 1 h; active compounds read low | activity change, negative = inhibition, % at 76.9 µM | hit rate 0.13% among 420,000 | AID 1346378, 2018; in the data active = activity change below about -50%; inconclusive = mostly about -30% to -49%;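 note: -100% = wells without enzyme as full effect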
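Compounds are screened against recombinant PI4K2A using PI as substrate and ATP, the latter dispensed at 300 microM. Reactions run one hour at ambient temperature before ADP-Glo detection; full inhibition defined by wells lacking enzyme.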
GLS inh – qHTS for Inhibitors of Glutaminase (GLS); Potency, µM (highest dose often 45.5 µM), without a hit: top-dose activity change, negative = inhibition, hits mostly inhibitors; AID 624170, 2012; Glutaminase kidney isoform, mitochondrial (Homo sapiens), O94925; GLS enzymatic activity, qHTS titration; hit rate 0.21% among 410,000; note: potency is the fitted concentration of half-maximal effect
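Two-point fluorescence kinetic (t0, 30 min RT) for hKGA; glutamate detected via glutamate oxidase–HRP–Amplex Red. Substrate: 1 mM L-glutamine solution; buffer 45 mM KH2PO4, pH 8.2.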
VDR inh – Inhibitors of the vitamin D receptor (VDR): qHTS; Vitamin D3 receptor (Homo sapiens), P11473; VDR-SRC2-3 peptide fluorescence polarization, 2 h; Potency, µM, inactives show max response, negative = inhibition, most hits filed as inhibitors; hit rate 0.93% among 400,000; note: potency is the fitted concentration of half-maximal effect
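After 23 nl compound addition and a short centrifugation, plates sat for 2 hours at ambient temperature; polarization of fluorescence then indicated loss of VDR binding to peptide SRC2-3.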
* hit, by the source's call; ? = inconclusive; · = no result shown; ! = a repeat was not active; [ ] = dose if it differs, or a comment. Unless noted, calls come from the whole dose curve; as a rule, active = well fitted curve in the direction sought with a large enough effect; inconclusive = small, poorly fitted or top-dose-only effect, or another doubt; inactive = no such curve, though single readings can be large; an effect the other way counts as inactive or inconclusive. Unless noted, % is set by controls: 0 for no effect and ±100 for the full control effect.

SMILES	KAT2A inh	PLK1 PBD block	PI4K2A block	GLS inh	VDR inh
COc1ccc(-n2nnnc2S(=O)(=O)CC(=O)N2CCCCC2)cc1	-5%	12µM*	57	1%	?
C=CCN1[C@H](CC(C)C)COc2cc(N3CCSCC3)ccc2S1(=O)=O	·	·	2	·	·
COc1c(Cl)cc(-c2noc(C)c2C(=O)NCc2ccccc2)cc1Cl	-3%	30µM*	1	14%	-16%
CCC(=O)NC(=S)Nc1ccccc1OC	-26%	24µM*	-4	8%	-16%
CN(CC(=O)Nc1n[nH]c(=S)s1)S(=O)(=O)c1cccc2cccnc12	?	30µM*	-4	?	-1%
CC(=O)O[C@@H]1C(=O)O[C@H]2[C@@H]1OC(=O)[C@@H]2OC(C)=O	·	·	·	0%	·
CCOC(=O)C1CCN(c2ncnc3c2nnn3C)CC1	-16%	·	0	-9%	2%
CN1CCN(C(c2cccnc2)c2ccc3cccnc3c2O)CC1 (stereo unspecified)	-11%	19µM*	-6	-8%	-20%
O=C(CCn1ccc2cc(S(=O)(=O)N3CCCC3)ccc21)NCc1cccc(F)c1	-5%	7.5µM*	2	?	?
CN(C)S(=O)(=O)N1CCC(Oc2cccc(C(=O)NC3CCCCC3)c2)CC1	-4%	15µM*	10	?	?
CCn1c2ccccc2c2cc(C=NNC(=O)c3cc(-c4ccc(OC)cc4)n[nH]3)ccc21	·	·	2	·	·
O=C(NC1CCCCC1)C(c1cccnc1)N(CCc1ccccc1)C(=O)Cc1cccs1 (stereo unspecified)	0%	27µM*	-4	8%	?
COC(=O)c1ccc(-c2noc(CN(Cc3nccn3C)C(C)C)n2)cc1	0%	17µM*	2	6%	-24%
CC(=O)N(c1ccc2oc(=O)sc2c1)S(=O)(=O)c1ccccc1	-12%	30µM*	7	4%	-27%
CC(=O)N1CCN(C(=O)CCn2nnc3ccccc32)CC1	·	·	-3	·	·
CCOC(=O)[C@@]12CCCC3=C1N(CCC3)C(=O)[C@H]2CC(=O)NCc1cccs1	·	·	-6	·	·
COc1cccc(NC(=S)N2CCN(c3ccccn3)CC2)c1	3%	27µM*	0	?	?
Cc1ccc(C)c(N2CCN(C(=O)c3cc(S(=O)(=O)N4CCCC4)c[nH]3)CC2)c1	-10%	·	-2	3%	10%
CCc1ccc(/C=N/n2c(COc3ccccc3)n[nH]c2=S)cc1	-12%	?	10	-15%	1%
c1ccc(CNc2ncncc2-c2ccoc2)cc1	-13%	·	·	·	50µM*
O=C(c1ccco1)n1c(=S)nc2ccccn21	-8%	25µM*	1	-22%	?
Cc1ccc(NC(=O)C2CC(=O)Nc3ncnn32)cc1Cl (stereo unspecified)	-2%	27µM*	0	-10%	-17%
COc1ccc(/C=N/N=C2/NC(=O)C(CC(=O)O)S2)cc1OCc1ccc(Cl)cc1 (stereo unspecified)	-5%	-21%	5	4%	-20%
COC(=O)[C@]12C[C@H](CC(=O)N3CCCCC3)C(=O)N(CCC3=CCCCC3)C1=C[C@H](C(C)C)O[C@@H]2C1CC1	·	·	0	·	·
Cc1cc(S(=O)(=O)Nc2cccc([N+](=O)[O-])c2)c(C)s1	-14%	-5%	1	-3%	17%
SMILES	KAT2A inh	PLK1 PBD block	PI4K2A block	GLS inh	VDR inh
O=C(O)CSCC(=O)Nc1ccc(-c2nc3ccccc3s2)cc1	-16%	9.5µM*	-29	13%	?
CC1(C)Cc2c(sc(NC(=O)Cc3ccccc3)c2C#N)CO1	-3%	?	2	-5%	8%
O=C(O)c1ccc(S(=O)(=O)c2ccccc2C(=O)O)c([N+](=O)[O-])c1	4%	-15%	1	-7%	0%
CCOC(=O)c1cc2c(=Cc3ccc(N(C)C)cc3)c3ccccc3n2[n+]1C	·	13µM*	-51*	29%	?
O=C(O)CSc1c(-c2cccs2)[nH]c2ccccc12	-1%	27µM*	-1	-3%	?
O=C(COc1ccc(F)cc1Cl)Nc1nc(-c2ccccn2)cs1	-3%	·	·	·	·
Cc1cc(C(=O)OCC(=O)NC2CCCC2)c2ccccc2n1	-1%	-1%	0	8%	-1%
N#CCCn1cc(C(N)=O)c(-c2ccc3ccccc3c2)n1	-3%	27µM*	6	-27%	-23%
CCCCNC(=O)c1nn2c(C(F)(F)F)cc(-c3ccc(OC)cc3)nc2c1Br	2%	12µM*	0	-3%	-23%
Nc1cc(=O)[nH]c(SCC(=O)N2CCCc3ccccc32)n1	1%	-4%	4	-6%	4%
COCCNc1nc(-c2ccc(N(C)C)cc2)nc2ccccc12	-13%	·	·	·	79µM*
O=C(Nc1cnc2ccccc2c1)N1CCCCC1	3%	-13%	-14	0%	2%
COCc1cc(O)c(O)c(O)c1-c1c(COC)cc(O)c(O)c1O	0%	·	·	·	16µM*
Oc1ccc(-c2cn3c(n2)SCC3)cc1O	-5%[0.501 µM]	24µM*	-5	?	-14%
O=C(CCCCl)Nc1c2c(nn1-c1ccccc1)CSC2	-3%	-10%	-9	6%	0%
C/C(=N\Nc1ccc(Cl)c(C(=O)O)c1)c1ccc(Br)s1	-10%	24µM*	3	39%	-22%
O=C(c1cccc(F)c1)N1CCC2(CC1)CN(c1ccccc1)C2	-14%	·	·	·	-11%
N#Cc1c(Nc2ccccc2C(F)(F)F)s[nH]c1=O	?	27µM*	-1	-24%	?
O=C1CCCCCCCN1Cc1ccccc1	·	-5%	9	-3%	-4%
c1ccc(-c2n[nH]c(-c3ccccc3)c2-c2nc3ccccc3[nH]2)cc1	?	27µM*	0	40%	?
